Test results reported in the supplement of paper PMC3545927.
This is one part of the list. No count for the full screen is at hand.

Target: furin, P09958
Experiment: furin cleavage Z-score vs untreated control; higher = more cleavage, active = 3.5 or more, inactive = 1 or less, 8 variable residues between constant flanks
Description: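 Multiplexed peptide-cDNA fusion cleavage assay. 8-mer variable peptides flanked by constant Cys-Ala (N-term) and Ala-Gly-Asn-Ala-Ser-Ala-Ser-Ala (C-term) and conjugated to a cDNA oligonucleotide were bead-immobilised via the N-terminus. They were treated with purified furin at a 1:10 enzyme:substrate ratio in 50 mM HEPES pH 7.5, 1 mM CaCl2, 100 mM NaCl for 7.5, 15 or 30 min. Released cDNA was counted by next-generation sequencing, and log counts versus no-furin controls were lowess-adjusted and converted to robust Z-scores.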

furin, P09958, sequence (P09958 whole entry): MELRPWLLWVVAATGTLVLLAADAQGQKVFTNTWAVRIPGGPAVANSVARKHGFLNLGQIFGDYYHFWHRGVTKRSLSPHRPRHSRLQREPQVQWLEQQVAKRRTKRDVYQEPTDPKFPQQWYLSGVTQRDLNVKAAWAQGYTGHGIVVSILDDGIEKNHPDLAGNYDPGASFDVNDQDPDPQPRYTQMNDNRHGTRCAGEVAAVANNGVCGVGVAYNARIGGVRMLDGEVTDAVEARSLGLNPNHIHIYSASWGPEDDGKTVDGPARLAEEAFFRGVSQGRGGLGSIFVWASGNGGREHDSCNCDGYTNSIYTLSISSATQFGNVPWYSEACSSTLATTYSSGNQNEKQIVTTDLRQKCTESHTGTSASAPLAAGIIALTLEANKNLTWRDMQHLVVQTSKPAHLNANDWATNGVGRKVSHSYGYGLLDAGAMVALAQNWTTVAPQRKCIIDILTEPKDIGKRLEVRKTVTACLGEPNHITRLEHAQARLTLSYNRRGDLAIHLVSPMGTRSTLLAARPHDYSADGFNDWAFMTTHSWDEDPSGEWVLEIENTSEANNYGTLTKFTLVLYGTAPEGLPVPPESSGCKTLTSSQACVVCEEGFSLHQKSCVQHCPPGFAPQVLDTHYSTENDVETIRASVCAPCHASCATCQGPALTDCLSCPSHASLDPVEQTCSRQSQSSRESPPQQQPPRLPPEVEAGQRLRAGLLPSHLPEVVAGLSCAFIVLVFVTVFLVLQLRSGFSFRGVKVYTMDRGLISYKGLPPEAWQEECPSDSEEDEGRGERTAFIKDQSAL

Sequence	furin cleavage Z-score (7.5 min)	furin cleavage Z-score (15 min)	furin cleavage Z-score (30 min)
CAPALRSARSAGNASASA [FS-66]	0.638 (inactive)	1.37	1.27
CASVASSSASAGNASASA [HC1259]	-0.54 (inactive)	0.0424 (inactive)	-0.501 (inactive)
CALNARYSRSAGNASASA [FS-52]	8.29 (active)	10.6 (active)	9.13 (active)
CAYGSRHIRLAGNASASA [FS-1107]	0.267 (inactive)	1.21	2.07
CASAHRQPRLAGNASASA [FS-144]	0.7 (inactive)	0.218 (inactive)	0.636 (inactive)
CASKSRVSRLAGNASASA [FS-1488]	3.43	1.78	3.65 (active)
CARLWRKSRSAGNASASA [FS-189]	9.72 (active)	8.99 (active)	8.13 (active)
CASKSRSARSAGNASASA [FS-500]	10.3 (active)	8.51 (active)	6.45 (active)
CAMEECSEHLAGNASASA [HC1732]	0.304 (inactive)	-1.16 (inactive)	0.588 (inactive)
CAAVPCHRPSAGNASASA [HC2303]	0.31 (inactive)	-0.11 (inactive)	0.292 (inactive)
CALGKVIDTLAGNASASA [HC220]	-0.0125 (inactive)	0.316 (inactive)	-0.584 (inactive)
CATTKCSGSWAGNASASA [HC1874]	-0.691 (inactive)	-0.337 (inactive)	-0.205 (inactive)
CASKSRSSRSAGNASASA [FS-501]	8.19 (active)	9.38 (active)	7.93 (active)
CANKSRESRPAGNASASA [FS-1469]	-0.557 (inactive)	-0.538 (inactive)	-0.178 (inactive)
CANKSRSSRSAGNASASA [FS-180]	8.13 (active)	8.25 (active)	6.67 (active)
CASGSRSSRSAGNASASA [FS-1409]	0.457 (inactive)	1.76	2.85
CATLSRSSRSAGNASASA [FS-1292]	6.97 (active)	8.07 (active)	7.37 (active)
CAPRTCRNMWAGNASASA [HC1185]	-0.106 (inactive)	1.74	0.874 (inactive)
CAMEEDSQHLAGNASASA [HC12]	1.39	-0.675 (inactive)	-1.53 (inactive)
CADLLVGSATAGNASASA [HC292]	-0.794 (inactive)	-0.376 (inactive)	-2.04 (inactive)
CAEVPCHRISAGNASASA [HC2384]	-0.484 (inactive)	0.399 (inactive)	0.761 (inactive)
CASLGRAKRAAGNASASA [FS-1569]	5.19 (active)	5.19 (active)	3.67 (active)
CARDQRSVLAAGNASASA [FS-2206]	-0.0379 (inactive)	-0.365 (inactive)	2.37
CAKHQRAKRAAGNASASA [FS-1130]	5.65 (active)	4.42 (active)	4.22 (active)
CASWGRVWRAAGNASASA [FS-1420]	0.424 (inactive)	-1.01 (inactive)	0.706 (inactive)
CASLLSPRPIAGNASASA [HC736]	0.821 (inactive)	-0.642 (inactive)	-0.193 (inactive)
CAAVRTKLKLAGNASASA [HC1635]	-0.516 (inactive)	0.293 (inactive)	1.05
